# Measured values from PMC9574860, “Chemical Toolkit for PARK7: Potent, Selective, and High-Throughput” (Journal of Medicinal Chemistry, 2022).
# Hit rate of the full screen: of about 7,900 compounds, about 400 (5.1%) showed an effect of 50% or more. For the sample, strong results were picked, then their nearest neighbours and some compounds at random.
# Biological target: Parkinson's disease protein 7 (PARK7/DJ1) (human, UniProt Q99497)
# Experiment: primary screen, percent inhibition; read as competition with a fluorescent probe by fluorescence polarization; higher = more effect of the substance
# Settings: 100 µM
# In short: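 Covalent fragments at 100 μM final were incubated 2 h with 0.2 μM PARK7, then 20 nM probe JYQ-107 added for a further 2 h. Fluorescence polarization read at 480/520 nm; relative FP loss versus reference controls gave remaining enzyme activity.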
# Parkinson's disease protein 7 (PARK7/DJ1), sequence (Q99497 whole entry, looked up): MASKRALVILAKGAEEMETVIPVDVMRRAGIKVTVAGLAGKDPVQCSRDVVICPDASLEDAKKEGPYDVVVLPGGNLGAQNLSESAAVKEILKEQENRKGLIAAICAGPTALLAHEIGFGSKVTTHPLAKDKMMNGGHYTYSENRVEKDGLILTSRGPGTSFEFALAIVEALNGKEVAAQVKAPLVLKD
row,SMILES,Inhibition % [%]
1,C=CC(=O)N1CCC2(CCOCC2)CC1,5.66
2,COc1cc(CO)ccc1B1OC(C)(C)C(C)(C)O1,4.39
3,Cc1cc(NC(=O)CCl)no1,3.42
4,Cc1ccc(CN(C)C(=O)CCl)o1,40.8
5,O=C(CCl)Nc1ccccc1C(=O)Nc1ccccc1,10.5
6,Cc1ccn(S(=O)(=O)c2ccc(F)c(C)c2)n1,6.8
7,O=C(c1ccccc1)N1CCCC(CS(=O)(=O)F)C1 (centres unmarked),71.4
8,CC1CN(C(=O)C=Cc2ccnn2C)CC(C)N1.Cl (centres unmarked),14.8
9,O=C(CCl)Nc1cc(F)cc(F)c1,14.6
10,Cc1c(C#N)c(NC(=O)CCl)n(C2CCCCC2)c1C,15.6
11,CC(C)(C)c1ccc(NC(=O)CCl)cc1,100
12,CCC1(CNS(=O)(=O)C=Cc2ccccc2)CCOCC1,6.07
13,C=CC(=O)N(Cc1cccc(C)n1)Cc1cccc(C)n1.O=C(O)C(F)(F)F,8
14,O=C(CCl)Nc1ccccc1SC(F)F,9.47
15,O=C(O)Cn1nc(-c2ccc(F)cc2)oc1=O,12.4
16,O=C(CCl)Nc1cc(C2CC2)nn1-c1ccccc1,18.1
17,N#Cc1cc(F)ccn1,5.03
18,Cn1cnc2ccc(S(=O)(=O)F)cc21,43.4
19,O=S(=O)(F)CCCS(=O)(=O)Nc1ccc(F)cn1,77.2
20,O=C(CCl)N1c2ccccc2Sc2ccc(Cl)cc21,6.3
21,C=CC(=O)N1CC(C)(C)O[C@@]2(C[C@@H]3CC[C@H]2C3)C1,10.3
22,COc1ccc(CNC(=O)n2ccnc2)cc1OC,6.72
23,Cc1cccc(N(Cc2ccccc2)C(=O)CCl)c1,9.42
24,COc1ccc(CN(C)C(=O)CCl)cc1,61.5
25,Cc1cc(Br)ccc1NC(=O)CCl,19.7

row,SMILES,Inhibition % [%]
1,O=C(CCl)NCCc1ccc(Cl)cc1,41.2
2,CC(C)(C)C(=O)NCc1ccc(C(=O)CCl)s1,76.2
3,CC1CC(Sc2ncnc3ccccc23)C(=O)O1 (centres unmarked),4.79
4,OB(O)C1=CCN(Cc2ccnn2-c2ccncc2)CC1,61.3
5,COC1CS(=O)(=O)CC1Cl (centres unmarked),8.34
6,O=C(CS)Nc1ccccc1F,81.5
7,O=C(CCl)Nc1ccc(F)cc1F,23.9
8,O=C(OCc1ccccc1)N1CCCCC1CS(=O)(=O)F (centres unmarked),16
9,O=C1CCC(CN2CCc3[nH]c4ccc(F)cc4c3C2)O1 (centres unmarked),21.1
10,CC1CN(C(=O)CN2CCSC2=O)C(C)CO1 (centres unmarked),4.59
11,Cc1ccc(NC(=O)CN2CCSC2=O)cc1F,3.32
12,Sc1ccc(-c2ccco2)nn1,57.3
13,COc1ccc(NCCS(=O)(=O)F)cc1.Cl,44.4
14,CC(=O)Nc1ccc(NC(=O)CCl)cc1,4.19
15,Cc1nc(-c2ccco2)nc(S)c1C(=O)O,1.46
16,O=c1[nH]nc(S)n2cccc12,26.7
17,FC(F)(F)c1ccc(S)nn1,25.5
18,N#Cc1nccnc1N1CCC(C(F)(F)F)CC1,2.52
19,O=C1OCCC1Sc1ncnc2sccc12 (centres unmarked),6.21
20,C=CC(=O)N1CCC2COCC2C1 (centres unmarked),6.41
21,CN(C)C(=O)c1ccc(B2OC(C)(C)C(C)(C)O2)c(Cl)c1,2.75
22,O=S(=O)(F)CCSc1nnc2ccccn12,53.9
23,O=C(O)C=CC(=O)Nc1ccc(F)c(Cl)c1,8.72
24,Cc1cc(C)cc(NC(=O)CN2CCSC2=O)c1,5
25,Cc1cccc(N2CCN(C(=O)n3ccnc3)CC2)c1C,6.87

row,SMILES,Inhibition % [%]
1,NS(=O)(=O)c1ccc2c(c1)CCN2C(=O)CCl,83.1
2,C=CC(=O)NCc1cc(C)on1,8.31
3,C=CCNC(=O)C(C#N)=Cc1cccc(O)c1,4.34
4,CC(=O)NCc1ccc(C(=O)CCl)cc1,77.1
5,C=CC(=O)N1CC(S(=O)(=O)N2CCc3ccccc32)C1,3.57
6,CNC(=O)CNS(=O)(=O)C=Cc1ccc(Cl)cc1,0.98
7,Cc1ccnc(S)n1.Cl,5.09
8,CSC1(C(=O)Nc2cccc(S(=O)(=O)F)c2)CC1,101
9,O=C1OCCC1Sc1ncnc2ccsc12 (centres unmarked),3.13
10,CCCOc1cc(C)c(C)cc1S(=O)(=O)n1ccnc1C,8.09
11,N#CC(=Cc1ccc(O)c(O)c1)c1ccccn1,3.18
12,Cc1ccc(CNC(=O)n2ccnc2)cc1,104
13,N#Cc1ccn(-c2ccccc2)n1,6.25
14,O=C(CCl)NC1CCOCC1,10.5
15,CN(Cc1ncnn1C)S(=O)(=O)C=Cc1ccccc1,3.12
16,CC1CC1C(=O)N1CCOC(CS(=O)(=O)F)C1 (centres unmarked),11.8
17,O=C1OCCC1N1CCOC(c2nccs2)C1 (centres unmarked),13.9
18,N#CC(=Cc1ccccc1)C(=O)Nc1nncs1,3.58
19,Cl.O=C(CCl)N1CCN(c2cnccn2)CC1,55.6
20,Cc1ccc(Oc2ccc(NC(=O)CCl)cc2)cc1,36.3
21,C=CC(=O)N(Cc1nc(-c2cccnc2)no1)C(C)C,22.6
22,CCN(C(=O)CCl)C(C)c1ccc(F)cc1 (centres unmarked),9.9
23,O=C(C=CC1=CCCC1)N1CCCC(N2CCNC2=O)C1 (centres unmarked),28
24,C=CC(=O)N1CCC(N(C)C(=O)N(C)C)C1 (centres unmarked),28.7
25,Cc1ccn(S(=O)(=O)c2ccc(C(C)(C)C)cc2)n1,4.34

row,SMILES,Inhibition % [%]
1,O=C(Nc1cccc(S(=O)(=O)F)c1)C1(CF)CCC1,95.8
2,C=CC(=O)NCC1(C)CCOC2(CCC2)C1 (centres unmarked),13.5
3,CN(C)C(=O)Sc1cnc2nccn2c1,3.18
4,C=CC(=O)NCC1(C)CCOCC1,4.38
5,Cc1cnc2ccccc2c1S(=O)(=O)F,95.2
6,Cc1ccccc1CN(C)C(=O)CCl,56.6
7,O=C(CCl)Nc1ccccc1-c1ccccc1,8.41
8,O=C(CCl)Nc1ccc(I)cc1,93.2
9,COCc1ncsc1C(=O)Nc1cccc(S(=O)(=O)F)c1,8.52
10,O=C(CCl)Nc1ccc(Cl)cc1,60.3
11,CC(=O)Nc1ccc(OC(=O)N2CCCC2)cc1,8.48
12,C=CC(=O)NC1COC(C2CC2)C1 (centres unmarked),4.28
13,COc1cncc(C#N)n1,9.79
14,N#Cc1cnn(Cc2ccc(S(=O)(=O)F)cc2)c1,7.21
15,CS(=O)(=O)c1ccc(CNC(=O)CCl)cc1,10.2
16,C=CC(=O)N1CCN(CCc2ccc(F)cc2)CC1,8.07
17,C=CC(=O)Nc1ccccn1,3.17
18,N#Cc1nc(-c2ccc(Cl)c(Cl)c2)oc1N,5.93
19,N#Cc1cccc(F)n1,4.58
20,C=CC(=O)NC(=O)NC12CC3CC(CC(C3)C1)C2,3.27
21,C=CC(=O)Nc1ccc2c(c1)N(C)CCO2,52.4
22,COC(=O)Cc1csc(NC(=O)CCl)n1,20.2
23,CC1(C)C(=O)NC1C1CCN(CC(C)(O)C(F)(F)F)CC1 (centres unmarked),6.49
24,CC1(C)OB(c2cncc(NS(=O)(=O)c3ccccc3)c2)OC1(C)C,8.59
25,C=CC(=O)Nc1ccc(F)c(F)c1,7.82

row,SMILES,Inhibition % [%]
1,CN(C)Cc1ccc(B2OC(C)(C)C(C)(C)O2)s1,5.59
2,CNC(=O)CNS(=O)(=O)C=Cc1ccccc1,6.07
3,COC1CCN(c2nc(C#N)c(Cl)s2)CC1,7.16
4,O=C(C=Cc1ccccc1)c1ccc(S(=O)(=O)F)cc1,10.9
5,CS(=O)(=O)OCC1CCCNC1=O (centres unmarked),7.7
6,Cc1cc(C=C(C#N)C(=O)O)c(C)n1CC1CCCO1 (centres unmarked),11.7
7,O=S(=O)(F)Cc1ccccc1,8.98
8,O=c1[nH]nc(-c2ccc(F)cc2)o1,6.22
9,O=C1OCCC1Sc1nnc(C2CCCCC2)o1 (centres unmarked),66.7
10,Cc1cc(C(=O)CCl)c(C)n1C(C)C,96.9
11,COCC(C)NC(=O)C(C#N)=Cc1occc1C (centres unmarked),5.2
12,Cc1cc(C(=O)CCl)c(C)n1-c1ccon1,82.8
13,Cc1cc(C(=O)Nc2cccc(S(=O)(=O)F)c2)nn1C(C)(C)C,32.8
14,COc1ccc(C(=O)CCl)cc1F,91.7
15,Cl.O=S(=O)(F)CCC1CCCCN1 (centres unmarked),1.97
16,CCCC(NC(=O)CCl)c1ccccc1 (centres unmarked),14.5
17,O=C(CCl)Nc1ccc2c(c1)OCO2,46.5
18,C=CC(=O)N1CCOc2ccc(F)cc2C1,11.2
19,Cc1ccc(NC(=O)CCl)cc1S(N)(=O)=O,17.6
20,O=C(CCl)N1CCN(C(=O)Nc2ccccc2)CC1,64.2
21,O=C(CCl)NC(=O)c1ccc(OC(F)F)cc1,28.9
22,C=CC(=O)N1CC(C)S(=O)(=O)C(C)C1 (centres unmarked),5.08
23,Cn1cnc(NS(=O)(=O)c2ccc(S(=O)(=O)F)cc2)n1,5.05
24,CCc1nc(C(C#N)=Cc2cnn(C)c2)sc1C,2.61
25,CC(C)CC(=O)NNS(=O)(=O)c1ccc(S(=O)(=O)F)cc1,30.6
